Measured values taken from PubChem BioAssay AID1159580 (chemical genetic matrix, 2015).
“And” between values parts separate entries of the source, which are not always exact repeats. Identical values can stand only once. Screen size: about 5,500 compounds; about 2,000 (36%) were called active. Not shown: some 18% with an inconclusive outcome. Cut-off read from the data, not from the text of the source: active = normalized growth mostly below about 0.91 (no sharp cut-off); inconclusive = no clear call, values can overlap the other calls; inactive = mostly above about 0.92. The list shows a part of the results.

Experiment: chemical genetic growth profiling, strain panel (AID 1159580);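 note: tested at 20 µM; growth read once vehicle control cultures reached saturation at 30 °C; 1 = growth at the plate median or of vehicle wells; lower values mean less growth of the strain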
Conditions: S. cerevisiae deletion strains, growth OD

Measured: normalized growth

COc1cc(O)c(C(=O)O)c(O)c1
inactive: locus YAL013W, strain DEP1, active compounds read low 1 | locus YAL021C, strain ccr4, active compounds read low 0.992 | locus YAL026C, strain drs2, active compounds read low 0.995 | locus YAL030W, strain snc1, active compounds read low 0.99 | locus YBL061C, strain skt5, active compounds read low 1 | locus YBR009C, strain hhf1, active compounds read low 1 | locus YBR021W, strain FUR4, active compounds read low 1.02 | locus YBR023C, strain chs3, active compounds read low 0.998 | locus YBR171W, strain sec66, active compounds read low 0.971 | locus YBR229C, strain ROT2, active compounds read low 0.995 | locus YBR231C, strain swc5, active compounds read low 1 | locus YBR279W, strain paf1, active compounds read low 0.998 | locus YCL011C, strain gbp2, active compounds read low 0.988 | locus YCL016C, strain dcc1, active compounds read low 0.991 | locus YCL029C, strain bik1, active compounds read low 1.01 | locus YCL061C, strain MRC1, active compounds read low 0.979 | locus YCL069W, strain vba3, active compounds read low 0.99 | locus YCR088W, strain abp1, active compounds read low 0.984 | locus YDL005C, strain med2, active compounds read low 0.976 | locus YDL035C, strain GPR1, active compounds read low 1.02 | locus YDL040C, strain nat1, active compounds read low 0.999 | locus YDL074C, strain BRE1, active compounds read low 1.02 | locus YDL101C, strain DUN1, active compounds read low 1 | locus YDL134C, strain PPH21, active compounds read low 1 | locus YDL185W, strain tfp1, active compounds read low 0.949 | locus YDL192W, strain arf1, active compounds read low 1.02 | locus YDR001C, strain nth1, active compounds read low 0.98 | locus YDR069C, strain doa4, active compounds read low 1.01 | locus YDR101C, strain arx1, active compounds read low 1.01 | locus YDR137W, strain rgp1, active compounds read low 0.974 | locus YDR150W, strain NUM1, active compounds read low 1 | locus YDR159W, strain sac3, active compounds read low 1.01 | locus YDR162C, strain NBP2, active compounds read low 1.01 | locus YDR195W, strain ref2 0.987 | locus YDR297W, strain sur2, active compounds read low 1 | locus YDR318W, strain mcm21, active compounds read low 1.02 | locus YDR334W, strain swr1, active compounds read low 0.999 | locus YDR335W, strain msn5, active compounds read low 0.992 | locus YDR388W, active compounds read low 1 | locus YDR392W, strain spt3, active compounds read low 1.01 | locus YDR502C, strain sam2, active compounds read low 0.998 | locus YEL003W, strain gim4, active compounds read low 1 | locus YEL037C, strain rad23, active compounds read low 0.985 | locus YEL061C, strain CIN8 (second series), active compounds read low 0.981 | locus YEL061C, strain CIN8, active compounds read low 1 | locus YER015W, strain faa2, active compounds read low 0.99 | locus YER016W, strain bim1, active compounds read low 0.989 | locus YER110C, active compounds read low 1.02 | locus YER111C, strain swi4, active compounds read low 0.987 | locus YER155C, strain BEM2 (second series), active compounds read low 0.978 | locus YER155C, strain BEM2, active compounds read low 0.987 | locus YER167W, strain BCK2, active compounds read low 1.03 | locus YFR010W, strain ubp6, active compounds read low 1.01 | locus YGL078C, strain dbp3, active compounds read low 0.973 | locus YGL086W, strain mad1, active compounds read low 1.01 | locus YGL167C, strain pmr1, active compounds read low 0.989 | locus YGL173C, strain kem1, active compounds read low 0.997 | locus YGL227W, strain vid30, active compounds read low 0.982 | locus YGL240W, strain doc1, active compounds read low 0.995 | locus YGL248W, strain PDE1, active compounds read low 1.01 | locus YGL253W, strain hxk2, active compounds read low 0.979 | locus YGR078C, strain PAC10, active compounds read low 1.01 | locus YGR135W, strain pre9, active compounds read low 1.01 | locus YGR229C, strain SMI1, active compounds read low 1.02 | locus YGR252W, strain gcn5, active compounds read low 1 | locus YHR013C, strain ard1, active compounds read low 0.998 | locus YHR027C, strain rpn1, active compounds read low 0.978 | locus YHR030C, strain SLT2, active compounds read low 0.996 and 0.881 | locus YHR079C, strain IRE1 (second series), active compounds read low 1.01 | locus YHR094C, strain hxt1, active compounds read low 0.997 | locus YHR129C, strain ARP1, active compounds read low 0.991 | locus YHR142W, strain chs7, active compounds read low 1.01 | locus YHR200W, strain rpn10, active compounds read low 1 | locus YIL066C, strain RNR3, active compounds read low 0.993 | locus YIL073C, strain SPO22, active compounds read low 1.09 | locus YIL125W, strain kgd1, active compounds read low 0.979 | locus YIR030C, strain dcg1, active compounds read low 1.01 | locus YJL092W, strain hpr5, active compounds read low 0.966 | locus YJL095W, strain BCK1 (second series), active compounds read low 0.998 | locus YJL095W, strain BCK1, active compounds read low 1 and 0.914 | locus YJL115W, strain asf1, active compounds read low 0.979 | locus YJL129C, strain trk1, active compounds read low 1 | locus YJL134W, strain LCB3, active compounds read low 0.993 | locus YJL154C, strain vps35, active compounds read low 0.976 | locus YJL164C, strain tpk1, active compounds read low 1.02 | locus YJL166W, strain qcr8, active compounds read low 1 | locus YJL168C, strain set2, active compounds read low 0.993 | locus YJL187C, strain SWE1 (second series), active compounds read low 1.01 | locus YJL187C, strain SWE1, active compounds read low 0.996 | locus YJR043C, strain POL32, active compounds read low 1.04 | locus YJR066W, strain TOR1, active compounds read low 0.841
active: locus YHR079C, strain IRE1, active compounds read low 0.839
